Reference: PubChem BioAssay

assay: adipocyte viability effects, profiling panel, cell-based, 3T3-L1 adipocytes, calcein-AM fluorescence, 48 h, basal (AID 1163); settings: 3T3-L1 adipocytes viability, higher = more signal
Further: test concentration not given here.

SMILES | z-score
COC(=O)[C@@]1(Cc2ccc(OC)cc2)[C@H]2c3cc(C(=O)N(C)C)n(C)c3C[C@H]2CN1C(=O)c1ccccc1 | 0.288
CN(C)CCCCCCNC(=O)[C@H]1C[C@H]2C(=O)N[C@@H](CCCCN)C(=O)N2[C@H]1c1cccc(OCCO)c1 | 0.414
NC(=O)NCC#Cc1ccc2c(c1)[C@]1(C(=O)N2)[C@H](c2ccccc2OCCO)N2[C@H](c3ccccc3)[C@H](c3ccccc3)OC(=O)[C@H]2[C@@H]1C(=O)Nc1nc2ccccc2s1 | 0.226
CC1CC/C=C\[C@H]2OC34C=CCN(C(C)(C)C)C(=O)[C@H]3N(CCO)C(=O)[C@@H]4C2C(=O)O1 (stereo partly specified) | 1.09
C=C(COC)/C(=C/C[C@H](OC(C)=O)c1ccc(CO)o1)c1cc(C(=O)OC)ccc1OC | 0.635
CNS(=O)(=O)c1ccc(C)cc1 | 0.451

assay: HepG2 cell viability effects, profiling panel, calcein-AM fluorescence, 48 h, basal (AID 1164); settings: higher = more signal

SMILES | z-score
O=C1NC(=O)C2C1C=CC(C(O)c1cc(C(F)(F)F)cc(C(F)(F)F)c1)N2Nc1ccccn1 (stereo unspecified) | -0.165
C=C(/C(=C/C[C@H](OC(C)=O)c1ccccc1OCCO)c1cnc2ccccc2c1)C(C)C | 0.218
COC(=O)[C@H](Cc1ccccc1)N1CC2=C[C@@H](C3CC3)n3c(=O)n(C)c(=O)n3[C@H]2[C@@H]1[C@@H](O)Cc1ccccc1 | 0.888
CC(=O)n1cc(C(O)C2C=CC3C(=O)N(c4ccccc4)C(=O)C3N2Nc2ccc([N+](=O)[O-])cc2)c2ccccc21 (stereo unspecified) | -0.439
CN1C=C(C(=O)OCCS(C)(=O)=O)C(C(=O)OCCS(C)(=O)=O)=CC(c2ccc(CO)cc2)=CC1C1CC1 (stereo unspecified) | 1.28
COC(=O)[C@]1(CCC(=O)OC(C)(C)C)N=C(c2ccc(OCCCO)cc2)O[C@@H]1c1ccccc1CN=[N+]=[N-] | -3.03
C=CCNC(=O)[C@@H]1[C@H]2C(=O)O[C@H](c3ccccc3)[C@H](c3ccccc3)N2[C@H](c2ccc(OCCO)cc2)[C@@]12C(=O)Nc1ccc(C#CCC(C(=O)OC)C(=O)OC)cc12 | 0.22
COC(=O)C(CC#Cc1ccc2c(c1)[C@]1(C(=O)N2)[C@H](c2ccc(OCCO)cc2)N2[C@H](c3ccccc3)[C@H](c3ccccc3)OC(=O)[C@H]2[C@@H]1C(=O)N1CCc2cc(OC)c(OC)cc2C1)C(=O)OC | 0.578
NC(=O)N1C(=O)C2C(C1=O)C1C=C(c3ccc(CO)cc3)C2C(c2cccs2)N1Cc1cccc(OC(F)(F)F)c1 (stereo unspecified) | 0.0764
C=CCC(OC(C)=O)[C@@H]1[C@@H](N(Cc2ccc(-c3ccccc3)cc2)C(=O)c2cccc3ccccc23)c2cc(OCCCO)ccc2N1C(=O)c1ccc(-c2ccccc2)cc1 (stereo partly specified) | 0.391
COc1cc(NN2C(C(O)c3ccco3)C=CC3C(=O)N(c4ccccc4)C(=O)C32)cc(OC)c1OC (stereo unspecified) | -0.337
CC(C)[Si]1(C(C)C)O[C@@H](c2ccccc2)c2cc(-c3ccc(-c4ccc(Cl)c(Cl)c4)o3)nc(-c3ccccc3)c21 | 0.428
CCOC(=O)C[C@H]1[C@H](OC(=O)c2ccc(C(=O)c3ccccc3)cc2)[C@@H](NC(=O)c2ccc3ccccc3n2)c2cc(OCCCO)ccc2N1C(=O)c1ccccc1 | 0.376
CC(C)C(O)C1C=CC2C(=O)NC(=O)C2N1Nc1ccc(Cl)cc1Cl (stereo unspecified) | -0.401
COc1ccc(C#Cc2ccc3c(c2)[C@]2(C(=O)N3)[C@H](C(=O)Nc3nc4ccccc4s3)[C@H]3C(=O)O[C@H](c4ccccc4)[C@H](c4ccccc4)N3[C@@H]2c2ccc(O)cc2)cc1 | 0.949
COC(=O)[C@@]1(Cc2ccccc2)N=C(c2ccc(OCCCO)cc2)O[C@H]1c1ccccc1 | -1.69
[N-]=[N+]=Nc1ccccc1[C@H]1OC(c2ccc(OCCCO)cc2)=N[C@@]1(CCS(=O)(=O)c1ccccc1)C(N)=O | 0.0844
O=C1C[C@@](C(=O)NC2CC2)(c2ccc([N+](=O)[O-])cc2)[C@@H](c2ccc(CO)cc2I)N1C1CCCCC1 | 0.522

SMILES | z-score
COc1cc2c(cc1OC)CN(C(=O)[C@H]1[C@@H]3C(=O)O[C@@H](c4ccccc4)[C@@H](c4ccccc4)N3[C@@H](c3ccc(O)cc3)[C@]13C(=O)Nc1ccccc13)CC2 | 0.394
O=C1O[C@H](c2ccccc2)[C@H](c2ccccc2)N2[C@H]1[C@@H](C(=O)N1CCCCCCC1)[C@]1(C(=O)Nc3ccc(C#CC4=CCCCC4)cc31)[C@H]2c1ccc(OCCO)cc1 | -0.103
COC(=O)[C@@]1(CCC(=O)OC(C)(C)C)N=C(c2ccc(OCCCO)cc2)O[C@H]1c1ccccc1N=[N+]=[N-] | -1.92
O=C1C2C=CC(C(O)c3cc(C(F)(F)F)cc(C(F)(F)F)c3)N(n3cnnc3)C2C(=O)N1Cc1ccccc1 (stereo unspecified) | -0.167
CCCCCN1CC=CC23O[C@@H]4C=CCCOC(=O)C4[C@H]2C(=O)N(CCCCCO)[C@@H]3C1=O (stereo partly specified) | 0.542
COc1ccc([Si](C)(C)[C@@H]2[C@@H](CCO)O[C@]3(C(=O)N(Cc4ccc(N(C=O)c5ccccc5)cc4)c4ccccc43)[C@H]2C)cc1 | -3.46
C=CCOC(=O)[C@H]1[C@@H]2C(=O)O[C@@H](c3ccccc3)[C@@H](c3ccccc3)N2[C@@H](c2ccc(OCCOC(=O)[C@H]3C[C@H]4C(=O)N[C@@H](CCCCNC(C)=O)C(=O)N4[C@H]3c3cccc(OCCO)c3)cc2)[C@]12C(=O)Nc1ccccc12 | -0.696
[N-]=[N+]=NCc1ccccc1C[C@]1(C(N)=O)COC(c2ccc(OCCCO)cc2)=N1 | 1.28
C=C(CC1([C@@H](NP(=O)(c2ccccc2)c2ccccc2)[C@H]2C[C@@H]2CCCC)CC1)c1ccccc1 | -0.721
CC[C@@H]1C=C(C(=O)O)[C@H](c2ccc(Br)cc2)N1S(=O)(=O)c1ccc(C)cc1 | -0.586
C=C(CCCC)/C(=C/C[C@H](OC(C)=O)c1ccccc1OCCO)c1cc(C(=O)OC)ccc1OC | -0.418
COC(=O)[C@@]1(Cc2ccc(OC)cc2)[C@H]2c3cc(C(=O)N(C)C)n(C)c3C[C@H]2CN1C(=O)c1ccccc1 | -1.7
CN(C)CCCCCCNC(=O)[C@H]1C[C@H]2C(=O)N[C@@H](CCCCN)C(=O)N2[C@H]1c1cccc(OCCO)c1 | -0.458
NC(=O)NCC#Cc1ccc2c(c1)[C@]1(C(=O)N2)[C@H](c2ccccc2OCCO)N2[C@H](c3ccccc3)[C@H](c3ccccc3)OC(=O)[C@H]2[C@@H]1C(=O)Nc1nc2ccccc2s1 | -0.126
CC1CC/C=C\[C@H]2OC34C=CCN(C(C)(C)C)C(=O)[C@H]3N(CCO)C(=O)[C@@H]4C2C(=O)O1 (stereo partly specified) | -0.593
C=C(COC)/C(=C/C[C@H](OC(C)=O)c1ccc(CO)o1)c1cc(C(=O)OC)ccc1OC | -0.603
CNS(=O)(=O)c1ccc(C)cc1 | 1.4
